Reference: publication PMC5540273 (PLoS ONE, 2017)
“And” between values parts separate entries of the source, which are not always exact repeats. Identical values can stand only once. Like-named read-outs stand apart in the source and are kept apart here.

Key:
STK16 = details: n = 1
STK33 = details: concentration: 1 μM, replicates: in singlicate; n = 1
STK35 = details: concentration: 1 μM, replicates: in singlicate; n = 1
STK36 = details: concentration: 1 μM, replicates: in singlicate; n = 1
STK39 = details: n = 1
SYK = details: n = 1
SgK110 = details: n = 1
TAK1 = tested on: T1, TAK1; details: concentration: 1 μM, replicates: in singlicate; n = 1
T1 construct: gene MAP3K7

TAOK1 = details: concentration: 1 μM, replicates: in singlicate; n = 1
TAOK2 = details: concentration: 1 μM, replicates: in singlicate; n = 1
[1] = concentration: 1 μM, replicates: in singlicate
[2] = concentration: 1 μM,replicates: in singlicate, 1 µM
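Note: KINOMEscan kinase panel screen.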

Row | Compound | %Inh (STK16; [1]) [%] | %Inh (STK33) [%] | %Inh (STK35) [%] | %Inh (STK36) [%] | %Inh (STK39; [1]) [%] | %Inh (SYK; [1]) [%] | %Inh (SgK110; [1]) [%] | %Inh (TAK1) [%] | %Inh (TAOK1) [%] | %Inh (TAOK2) [%] | %Inh (STK16; [2]) | %Inh (STK39; [2]) | %Inh (SYK; [2]) | %Inh (SgK110; [2])
1 | Cc1ccc(NC(=O)Nc2cc(C(C)(C)C)nn2-c2ccccc2)cc1 [GSK1014915] | 0 | 0 | 0 | 0 | 2 | 28 | 0 | 0 | 0 | 0 | – | – | – | –
2 | Cc1cc(NCC(c2ccccc2)c2ccccc2)nc(NCc2ccc(C(F)(F)F)cc2)n1 [GW497681] | 18 | 0 | 0 | 0 | 0 | 0 | 0 | 0 | 0 | 0 | – | – | – | –
3 | COc1cc2ncn(-c3cc(OCC4CCCO4)c(C(N)=O)s3)c2cc1OC (centres unmarked) [GSK204607] | 5 | 0 | 90 | 0 | 0 | 12 | 0 | 18 | 0 | 0 | – | – | – | –
4 | COc1cc(Nc2nccc(N3CCC(NC(=O)Nc4cc(C)ccc4C)C3)n2)cc(OC)c1OC (centres unmarked) [GSK1379762] | 57 | 3 | 3 | 0 | 16 | 0 | 0 | 0 | 0 | 0 | – | – | – | –
5 | Cc1cc(N2Cc3ccccc3C2)nc(Nc2ccc(S(=O)(=O)N3CCOCC3)cc2)n1.Cl [GSK1669917] | 0 | 0 | 0 | 4 | 0 | 35 | 0 | 0 | 0 | 0 | – | – | – | –
6 | Fc1cc(Cl)ccc1Nc1ccnc2cc(I)ccc12 [GW551191] | 9 | 0 | 57 | 0 | 15 | 0 | 4 | 0 | 0 | 0 | – | – | – | –
7 | COC(=O)c1c(-c2ccccc2)c2cc(OC)ccc2c(=O)n1Cc1ccccc1 | 3 | 0 | 3 | 11 | 0 | 0 | 0 | 19 | 0 | 0 | – | – | – | –
8 | COc1ccccc1CNC(=O)c1cc(C(=O)c2ccccc2C)c[nH]1 [GSK364507] | 11 | 0 | 0 | 0 | 14 | 16 | 0 | 0 | 0 | 0 | – | – | – | –
9 | COc1cc2ncnc(Nc3ccc4nc(-c5ccccc5)[nH]c4c3)c2cc1OC.Cl [GW282450] | 19 | 0 | 0 | 0 | 0 | 43 | 0 | 23 | 0 | 0 | – | – | – | –
10 | O=C(Nc1n[nH]c2cc(-c3cccc(F)c3F)ccc12)C1CC1 [SB-733894] | 12 | 0 | 0 | 9 | 0 | 0 | 17 | 48 | 23 | 0 | – | – | – | –
11 | CC(C)(C)c1ccc(C(=O)Nc2cn3cc(Cl)ccc3n2)cc1 | 0 | 0 | 0 | 0 | 0 | 17 | 0 | 0 | 0 | 10 | – | – | – | –
12 | COc1cc2nccc(Nc3ccc(NC(=O)c4ccc(C)cc4)c(O)c3)c2cc1OC.Cl [GW440132] | 0 | 7 | 0 | 0 | 0 | 38 | 0 | 0 | 0 | 0 | – | – | – | –
13 | COc1ccc(Nc2nccc(NCCNC(=O)Nc3ccccc3F)n2)cc1 [GSK1379901] | 18 | 0 | 0 | 0 | 10 | 32 | 0 | 0 | 0 | 0 | – | – | – | –
14 | Cc1csc(-c2nc(Nc3ccncc3)c3ccccc3n2)n1 [GW869640] | 17 | 18 | 0 | 0 | 0 | 2 | 8 | 25 | 36 | 16 | – | – | – | –
15 | Fc1cc(Cl)ccc1Nc1ccnc2cc(-c3ccc(CN4CCCCC4)o3)ccc12 [GW560116] | 1 | 0 | 0 | 0 | 0 | 0 | 0 | 0 | 0 | 0 | – | – | – | –
16 | CSc1nn2c(=O)cc(N3CCOCC3)nc2n1Cc1cccc(C(F)(F)F)c1C [GSK2363608] | – | 0 | 0 | 0 | – | – | – | 0 | 0 | 0 | 23% and 13% | 8% and 13% | 30% and 26% | 0% and 6%
17 | Cn1ccc2ncnc(Oc3ccc(NC(=O)Nc4ccccc4)cc3)c21 | 9 | 17 | 17 | 0 | 0 | 12 | 2 | 4 | 0 | 0 | – | – | – | –
